Assay results as given in PubChem BioAssay AID651813 (National Center for Advancing Translational Sciences (NCATS), 2012).
The campaign covered roughly 2,100 compounds. About 1,100 (52%) were called active. Another 27% or so got no clear call; they are omitted. Calls come from the whole dose curve; as a rule, active = well fitted inhibition curve with a large enough effect; inconclusive = small, poorly fitted or top-dose-only effect; inactive = no such curve, though single readings can be large or run the other way. So high a share suggests a set chosen from earlier hits. The list shows a part of the results.

Target: DNA dC->dU-editing enzyme APOBEC-3G (Homo sapiens) (UniProt Q9HC16)
Sequence (Q9HC16 whole entry, looked up): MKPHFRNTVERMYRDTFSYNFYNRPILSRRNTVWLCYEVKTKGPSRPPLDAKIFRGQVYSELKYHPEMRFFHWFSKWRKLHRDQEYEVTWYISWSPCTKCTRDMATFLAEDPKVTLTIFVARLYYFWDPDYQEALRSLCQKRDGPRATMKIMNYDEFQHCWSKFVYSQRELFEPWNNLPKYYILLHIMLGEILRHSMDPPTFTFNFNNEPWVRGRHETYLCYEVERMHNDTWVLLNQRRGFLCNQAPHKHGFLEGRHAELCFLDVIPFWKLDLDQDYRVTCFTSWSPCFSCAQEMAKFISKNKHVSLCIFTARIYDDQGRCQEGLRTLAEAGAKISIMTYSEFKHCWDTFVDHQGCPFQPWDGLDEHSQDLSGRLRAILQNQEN
Assay: qHTS for inhibitors of Vif-A3G interactions: Cherry picks counterscreen;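 note: hits raise yellow fluorescence by blocking Vif-driven A3G-eYFP degradation; nearly all actives have a fitted effect of over 70% in size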;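 for max response: max response given as percent of control signal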
Conditions: HeLa A3G-eYFP + Vif (tagged APOBEC3G with the HIV-1 protein that degrades it), eYFP fluorescence, 24 h
Summary of the method: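 Readout is eYFP fluorescence (488 nm excitation, 500-530 nm emission) measured on Acumen Explorer after 24 h compound exposure, several concentrations, at 37 deg C. Cells: HeLa stably co-expressing Vif and C-terminally eYFP-tagged A3G; MG132 positive control.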
Potency is the fitted concentration of half-maximal effect.

Row | Structure (SMILES) | Potency | max response
1 | CCCOc1cc(N(CC)CC)ccc1/C=C(/C#N)c1nc2ccc(C)cc2[nH]1 | – | 37.6% (inactive)
2 | COc1ccc2c(C)cc(SCC#N)nc2c1 | 18.4 µM (active) | –
3 | CN(C)c1ccc(/C=C/c2ccncc2)cc1 | 2.59 µM (active) | –
4 | CCOc1ccccc1C1CC(=O)NC2=C1C(=O)CCC2 (stereo not drawn) | 12.5 µM (active) | –
5 | CCN1C(=O)/C(=C/C=C2\N(CC)c3cc(S(=O)(=O)N(C)C)ccc3N2c2ccccc2)SC1=S | 1.12 µM (active) | –
6 | Cc1ccc(NC(=O)/C(C#N)=C\c2ccc(-c3ccc(Cl)cc3)o2)c(C)c1 | 5.8 µM (active) | –
7 | CC(NC(=S)Nc1cccc(C(F)(F)F)c1)C(C)(C)C (stereo not drawn) | – | 21.6% (inactive)
8 | C(=C\c1c[nH]c2ccccc12)/c1ccc2ccccc2n1 | 16.4 µM (active) | –
9 | COc1ccc(/C=C2\Oc3cc(OC(=O)N4CCOCC4)ccc3C2=O)c(OC)c1 | – | -18.4% (inactive)
10 | O=C(NC(=S)Nc1c(Cl)cc(Cl)cc1Cl)c1ccccc1 | – | 6.93% (inactive)
11 | O=C(NCc1cccc(F)c1)c1cccc2c1C(=O)c1ccc(N3CCCC3)cc1S2(=O)=O | 17.7 µM (active) | –
12 | N#CCC(=O)N/N=C/c1ccc(N2N=C(c3ccccc3)CC2c2ccccc2)cc1 (stereo not drawn) | 16.4 µM (active) | –
13 | CCCCn1c(N)c(N(CC(C)C)C(=O)Cc2ccc(S(=O)(=O)N3CCOCC3)s2)c(=O)[nH]c1=O | 18.4 µM (active) | –
14 | Cc1ccccc1OCC(=O)NNC(=O)Nc1ccc(Cl)cc1 | 6.27 µM (active) | –
15 | Nc1c(C(=O)Nc2nc3ccccc3s2)sc2nc(-c3cccs3)ccc12 | 6.51 µM (active) | –
16 | Fc1ccc2nc3[nH]c4ccccc4c3nc2c1 | 0.396 µM (active) | –
17 | Cc1ccc2[nH]c(C)c(/C=C/c3cc[n+](C)cc3)c2c1 | 0.627 µM (active) | –
18 | O=C(N/N=C\C=C\c1ccc([N+](=O)[O-])o1)c1cccs1 | 14 µM (active) | –
19 | COc1ccc(C(=O)c2cc([N+](=O)[O-])ccc2N2CCCC2)cc1 | 7.04 µM (active) | –
20 | COCCN1C(=O)/C(=C/c2ccc(N3CCCC3)cc2C)SC1=S | 4.11 µM (active) | –
21 | O=C1c2cccc3c(N4CCCCC4)ccc(c23)C(=O)N1c1cccc(O)c1 | 2.59 µM (active) | –
22 | C=CCOc1ccc2nc(NC(=O)OC)[nH]c2c1 | 2.23 µM (active) | –
23 | CCC(=O)Nc1nc2ccc(NC(=O)c3cc(OC)c(OC)c(OC)c3)cc2s1 | – | -0.685% (inactive)
24 | C=CCNC(=S)N/N=C/c1ccc(C)cc1C | – | -13.8% (inactive)
25 | Cc1coc(NC(=O)CSc2nc(-c3ccncc3)cc(C(F)(F)F)c2C#N)n1 | 16.4 µM (active) | –
26 | O=C1c2cccc3c([N+](=O)[O-])ccc(c23)C(=O)N1c1ccccn1 | – | 54.4% (inactive)
27 | Cc1ccc(/C(C#N)=C\c2ccc(N3CCOCC3)o2)cc1 | 17.7 µM (active) | –
28 | O=C1/C(=C/c2ccc(O)cc2)SC(=S)N1CC1CCCO1 (stereo not drawn) | – | -5.85% (inactive)
